According to ChEMBL document CHEMBL3988442, “University of Dundee, Small-Polar-MMV Screening Library” (2021):
Hit rate of the full screen: of about 66,000 compounds, about 960 (1.5%) showed an effect of 50% or more. The list comes from a sample in which strong results are over-represented; it also holds similar structures and randomly drawn compounds.

System: Trypanosoma brucei
Experiment: Trypanosoma brucei 72 hour study
Assay type: functional, organism-based
Design: scale not given: in the data most compounds retested in dose-response had high values

Row | Structure (SMILES) | Percent Effect (30 µM, 30.03 µM) [%] | Percent Effect (30.3 µM, […]) [%]
1 | CC(C)Oc1cc(N2CC[C@H](CO)[C@@H](O)C2)nc(N)n1 | -21.24 | –
2 | O=C(O)C(F)(F)F.O=C([C@H]1CC[C@@H]2[C@@H](CCN2C2CCCCC2)O1)N1CCOCC1 | – | 2.517
3 | O=C(N1CCCC1)N1C[C@H]2CCC[C@@]2(COCc2ccccn2)C1.O=C(O)C(F)(F)F | – | 8.939
4 | CN(C)CCO[C@H]1CN(CC2CC2)[C@@H]2CCCO[C@H]12.O=C(O)C(F)(F)F.O=C(O)C(F)(F)F | – | 15.45
5 | Cc1cccc(CN2CCC3(CC2)NC(=O)C[C@H]3c2cnn(C)c2)n1.O=C(O)C(F)(F)F | – | -5.843
6 | O=C(O)C(F)(F)F.O=C(c1cscn1)N1CCCC2(CCN2Cc2cccc(F)c2)C1 (stereo unspecified) | – | 27.36
7 | Cn1ccnc1C(=O)NCc1cnc2n1CCN(CC1CC1)CC2.O=C(O)C(F)(F)F.O=C(O)C(F)(F)F | – | -46.77
8 | CC(C)N(C)Cc1cnc2n1CCN(Cc1cccc(F)c1)C2.O=C(O)C(F)(F)F.O=C(O)C(F)(F)F | – | -6.591
9 | CN1CCc2c(C#N)c(NCc3cccnc3)n3cnnc3c2C1.Cl | -8.696 | –
10 | COc1cc([C@@H]2N[C@H](c3nccs3)Cc3ccsc32)cc(OC)c1OC | – | -6.656
11 | O=C(c1csc2nc(-c3ccc(Cl)cc3)cn12)N1CCCC(CO)C1 (stereo unspecified) | -27.9 | –
12 | CS(=O)(=O)N1CC2(CCN(C(=O)c3ccncc3)CC2)c2ccccc21.O=C(O)C(F)(F)F | – | -14.55
13 | CN(C)C[C@@H]1C[C@@H]2CN(Cc3nccn3C)CC[C@@H]2N1CC1CC1 | – | -12.03
14 | O=C(O)C(F)(F)F.O=C(c1cscn1)N1CC[C@@H]2[C@@H]1CCN2CC1CCOC1 (stereo partly specified) | – | -46.23
15 | CCOc1ncccc1CNC(=O)Nc1ccc(N(C)C)nc1 | – | -10.18
16 | Cc1ccc(-c2nc(CNC(C)CCO)[nH]c2-c2ccccn2)cc1 (stereo unspecified) | -54.5 | –
17 | Cc1nc(CN2CCCC(CCc3ccccc3C(F)(F)F)C2)co1 (stereo unspecified) | – | 52.02
18 | CCCn1cc(-c2cc(-c3c[nH]cn3)c(C#N)c(N)n2)c(C)n1 | 58.89 | –
19 | CC(C)c1nnc2ccc(N3CCC(C(=O)Nc4nccs4)CC3)nn12 | 61.33 | –

Row | Structure (SMILES) | Percent Effect (30 µM, 30.03 µM) [%] | Percent Effect (30.3 µM, […]) [%]
20 | CC(C)N(C)Cc1cnc2n1CCN(C(=O)Cc1ccsc1)C2.O=C(O)C(F)(F)F | -22.47 | –
21 | CNc1cc(C)nc(N2C[C@H](C3CC3)[C@@H](N)C2)n1 | 85.5 | –
22 | Cc1ccc(CN(Cc2cccnc2)C2CC(C)(C)NC(C)(C)C2)s1.O=C(O)CC(O)(CC(=O)O)C(=O)O | – | 78.89
23 | CC(=O)Nc1cc(C2CC2)nn1-c1nc(C)c(C)c(=O)[nH]1 | -12.81 | –
24 | CCc1cc(N2C[C@H](C3CC3)[C@@H](N)C2)nc(N2CCCC2)n1 | 72.1 | –
25 | COCCN1CCC(CNC(=O)Nc2ccc(F)c(Cl)c2)C1 (stereo unspecified) | – | 73.54
26 | Cc1nn(C(C)C)c(C)c1CN1CCN(C2CCCCC2)C(=O)C1.O=C(O)CC(O)(CC(=O)O)C(=O)O | – | -4.336
27 | Cn1cnnc1S(=O)(=O)C1CCN(S(=O)(=O)c2ccccc2F)CC1 | -32 | –
28 | CSc1nccc(N2C[C@@H](CN3CCCCC3)[C@@H](CO)C2)n1 | – | -9.185
29 | Cc1c(-c2cc(C(F)(F)F)nc(N3CCC(N)CC3)n2)cnn1C | – | 47.45
30 | Cc1csc(C(Cc2ccsc2)NC(=O)CN(C)Cc2ccccn2)n1.Cl (stereo unspecified) | – | 18.37
31 | Cc1ccccc1N1CCN(c2nc(N(C)C)nc3c2CCNC3)CC1 | -31.91 | –
32 | CCNC(=O)NCCc1csc(N2CCCC2)n1 | -10.34 | –
33 | CC(C)C1CN(c2cccc(C#N)n2)CCCN1Cc1ccc(F)cc1 (stereo unspecified) | – | 99.78
34 | CCc1n[nH]c(C2CN(C(=O)CCn3ccccc3=O)CCO2)n1 (stereo unspecified) | – | 7.899
35 | CCN1CCN2CCCN(S(=O)(=O)c3cccc(F)c3)C2C1=O (stereo unspecified) | – | 65.65
36 | Cl.Cn1ncc2c1CCCC2NCc1cccc(F)c1 (stereo unspecified) | – | -9.663
37 | O=C(O)C(F)(F)F.O=C(O)C(F)(F)F.O=C(O)C(F)(F)F.OCCN1CCC2(CC1)CC(NCc1ccccn1)c1ccccc1O2 (stereo unspecified) | -31.61 | –
38 | COc1ccc2c(c1)c(-c1nc(C)ncc1CN)cn2C | – | -32.27

Row | Structure (SMILES) | Percent Effect (30 µM, 30.03 µM) [%] | Percent Effect (30.3 µM, […]) [%]
39 | Cc1cc2c(=O)n3c(nc2s1)CCN(C(=O)c1nn(C)cc1Cl)CC3 | – | -11.28
40 | Cc1nnc2ccc(N3CCC(C(=O)Nc4nccs4)CC3)nn12 | 0.472 | –
41 | O=C1OCCN1CCCN1CCCC1c1ccc(O)cc1 (stereo unspecified) | – | -41.53
42 | Cc1ccc(CN(Cc2ccncc2)C2CC(C)(C)NC(C)(C)C2)o1.O=C(O)CC(O)(CC(=O)O)C(=O)O | – | -22.8
43 | O=C(O)C(F)(F)F.O=C1COC2(CCN(CC3CC3)CC2)CN1c1ccsc1 | – | -336
44 | COc1ccc(CN2CCC3(CCCN(c4ncc(F)cn4)C3)C2)cc1.O=C(O)C(F)(F)F (stereo unspecified) | 46.33 | –
45 | O=C(N1CCOCC1CO)C1(c2cccs2)CCCC1 (stereo unspecified) | – | -27.69
46 | Cc1nc(CN2CCC3(CC2)NC(=O)CC3c2ccccc2)cs1.O=C(O)C(F)(F)F (stereo unspecified) | – | 10.42
47 | NCC(c1ccc(Cl)cc1)N1CCc2sccc2C1 (stereo unspecified) | – | 100.3
48 | CO[C@@H]1CCN(Cc2cnn(C)c2)[C@@H]2CN(Cc3cccnc3)C[C@@H]21.O=C(O)C(F)(F)F.O=C(O)C(F)(F)F.O=C(O)C(F)(F)F | -0.5656 | –
49 | Nc1cc(-c2c[nH]nc2C2CCCCN2C(=O)C2CCCC2)ccn1 (stereo unspecified) | – | 11.59
50 | COCCOc1ccc(C(=O)N2CCCC(n3cncn3)C2)cn1 (stereo unspecified) | – | -14.96
51 | COc1ccc(CN2CCC[C@H]2c2nc(-c3cncnc3N)no2)cc1 | – | -48.86
52 | COc1cccc(-c2cnc(C3CCNCC3)cn2)c1 | – | -29.22
53 | Cc1cnn(C2CCCN(C(=O)Cc3c(C)nn(C)c3C)C2)c1 (stereo unspecified) | – | -16.8
54 | CC1=CC[C@@H]2CN(C(=O)c3ccc(-c4nc[nH]n4)cc3)C[C@@H]2C1 | 36.48 | –
55 | O=C(O)C(F)(F)F.O=C1COC2(CCN(Cc3ccoc3)CC2)CN1c1ccccc1 | -9.648 | –
56 | O=C(C1CCCC1)N1CCC(c2ccnc(Nc3cnccn3)n2)C1 (stereo unspecified) | – | 9.82
